The values that follow come from PubChem BioAssay AID686949 (The Scripps Research Institute Molecular Screening Center, 2013).

Out of some 3,200 compounds screened, about 2,200 (69%) were called active.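 How the source made its calls: active means activation, as change over the incubation, above the mean of all tested compounds plus 3 SD (cut at about 13% in these data); inactive means the rest.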 So high a share suggests a set chosen from earlier hits. The list is a sample of the results.

The target in this assay is Kallikrein-7 (Homo sapiens) (UniProt P49862). In words: proKLK7 zymogen activators, confirmation, biochemical, fluorescence intensity, triplicate (AID 686949). To be noted: purified proKLK7, EDANS-DABCYL substrate fluorescence; at 7 µM; stronger effect = higher value; scaled: vehicle 0, mature enzyme 100.
Sequence of Kallikrein-7 (Homo sapiens) (P49862 whole entry, looked up): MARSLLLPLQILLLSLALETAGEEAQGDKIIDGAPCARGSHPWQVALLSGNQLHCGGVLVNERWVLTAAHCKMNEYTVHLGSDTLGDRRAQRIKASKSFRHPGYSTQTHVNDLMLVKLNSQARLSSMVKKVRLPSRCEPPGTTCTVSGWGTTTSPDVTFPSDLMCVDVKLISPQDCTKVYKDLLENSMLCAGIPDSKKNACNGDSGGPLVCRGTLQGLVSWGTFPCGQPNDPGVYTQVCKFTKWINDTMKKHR
For the molecule `COc1cc2c(cc1OC)C(C(C)C)=NC(C)(C)C2`, the activation is 63.8% (active).

Regarding `COc1ccc2nc(Nc3nc4cc5c(cc4s3)OCCO5)sc2c1`, the activation is -12.6% (inactive).

Turning to `COC(=O)c1cnn2c(C(F)(F)F)cc(-c3ccco3)nc12`, the activation is 38.9% (active).

For the molecule `Clc1ccc(-c2cccc3nccn23)cc1`, the activation is 8.31% (inactive).

For the molecule `COc1nc(N=C(N)N)nc2c(C)cccc12`, the activation is 23.8% (active).

Regarding `CCCn1c(=NC(C)=O)c(C(=O)OCC)cc2c(=O)n3ccccc3nc21`, the activation is 33.5% (active).

On to `COCCCn1c(-c2cccs2)nc2nc3ccccc3nc21`, for which the activation is 24.1% (active).

With `CN(C)CCCn1c(N)c(C#N)c2nc(C#N)c(C#N)nc21`, the activation was 38% (active).

As for `Cc1ccc(-c2nn(-c3ccccc3)cc2/C=C/C(=O)Nc2cccc(S(N)(=O)=O)c2)cc1`, the activation was 263% (active).

With `O=C(O)c1ccc2c3c(cccc13)C(=O)N(OS(=O)(=O)c1ccccc1)C2=O`, the activation was 181% (active).

As to `CCOC(=O)NN1C(=O)c2ccccc2NC1c1cccc(O)c1` (centres undefined), the activation is 19.6% (active).

With `Cc1cc(=O)oc2c3c(cc(OCC(=O)N[C@H](C(=O)O)c4ccccc4)c12)OC(C)(C)CC3`, the activation was 34% (active).

For `O=C(OC1CCOC1=O)c1ccc(-c2nc3ccccc3s2)s1` (centres undefined), the activation was 17.6% (active).

For `CNC(=O)COC(=O)c1cc(-c2ccc(OC)cc2)nc2ccccc12`, the activation was 88.7% (active).

As for `Nc1ccc2nn(-c3ccc(Cl)cc3)nc2c1`, the activation was 65.8% (active).

`Cc1cc2c(nc1C)CCCN2C`: the activation was 0.32% (inactive).

For the molecule `CCc1nc(Nc2ccc(NC(C)=O)cc2)c2oc3ccccc3c2n1`, the activation was 69.9% (active).

For `COC(=O)Cc1cc(=O)oc2c(C)c(O)ccc12`, the activation is 68% (active).

Regarding `Oc1ccc2ccc3cccc[n+]3c2c1`, the activation was 34.6% (active).

With `COc1cc(/C=C/C(=O)Nc2ccc(OC)c(S(=O)(=O)N3CCOCC3)c2)ccc1OCC#N`, the activation is 96.2% (active).

Consider `CCCCc1cc(=O)oc2cc(C)cc(OCc3nn[nH]n3)c12`, for which the activation was 28.8% (active).

Consider `COc1cc(/C=N\NC(=O)c2nonc2N)c(OC)cc1Br`, for which the activation was 75.4% (active).

In the case of `Cc1cc(C)c2c(n1)nn1c(-n3ccnc3)cc(C)nc21`, the activation is 50.2% (active).

Turning to `CN(C)Cc1c(O)ccc2c(=O)c(-c3ccccc3Cl)coc12`, the activation is 70.2% (active).

Regarding `CCOCCCNC(=O)c1cc2c(=O)n3ccccc3nc2s1`, the activation was 74.1% (active).

As for `COc1ccc2c(c1)CCc1cn3ncc(C#N)c3nc1-2`, the activation was -106% (inactive).

On to `CC(C)=NN1C(=O)c2ccccc2NC1(C)C`, for which the activation was 25% (active).

Consider `O=C(NCCN1CCOCC1)c1cc(-c2cccs2)nc2ccccc12`, for which the activation is 24.8% (active).

For `CNc1cncc(-c2ccc(NS(C)(=O)=O)cc2)n1`, the activation was 39.7% (active).

For `COc1cc(C(=O)N2C(=O)c3cccc(N)c3C2=O)cc(OC)c1OC`, the activation was 127% (active).

Take `Cc1coc2c1c(C)cc1oc(=O)c(CC(=O)NCC(=O)N[C@H](C(=O)O)C(C)C)c(C)c12`: the activation was 38.2% (active).

On to `CCOC(=O)c1[nH]c2ccc(OC)cc2c1NC(=O)CCN1CCN(Cc2ccccc2)CC1`, for which the activation was 1.17% (inactive).

`CC1(C)CN(c2ccc(-c3ccnc4ncnn34)cc2)C1=O`: the activation is 68.6% (active).

As for `CCN1CCc2c(C#N)c(NCc3ccccc3)nc(NCCO)c2C1`, the activation was 31.4% (active).

As for `C/C(=C\c1ccccc1)C1NC(=O)c2c(sc3c2CCCC3)N1` (centres undefined), the activation was 22.4% (active).

Turning to `CC(=O)Nc1cc2ccc(OC(C)=O)cc2oc1=O`, the activation is 125% (active).

With `O=C(Nc1nncs1)c1ccccc1NS(=O)(=O)c1cccs1`, the activation is 26.4% (active).

Take `O=C(Oc1c(-c2ccco2)oc2ccccc2c1=O)c1cccnc1`: the activation was 22.3% (active).

In the case of `COc1ccc(CNC(=O)COC(=O)C2=Cc3ccccc3OC2)cc1`, the activation is 9.73% (inactive).

For `COC(=O)c1cc(N2CCNCC2)nc2ccccc12`, the activation is 17.1% (active).

Take `COc1cccc2sc3cc(NCC[C@@H]4CCCN4C)ccc3c(=O)c12`: the activation is 46.9% (active).

Regarding `CC1CC(C)CN(S(=O)(=O)c2cccc(C(=O)N3C(=O)c4cccc(N)c4C3=O)c2)C1` (centres undefined), the activation was 240% (active).

Turning to `Cc1cccn2c(=O)c3cc(C(=O)NCCN4CCOCC4)c(=N)n(Cc4cccnc4)c3nc12`, the activation is 17.1% (active).

Regarding `NC(N)=Nc1nc(-c2ccccc2)c2cc(Cl)ccc2n1`, the activation was -1.67% (inactive).

`CCOC(OCC)c1ccc(/C=C\c2nccc(N)n2)cc1`: the activation is -9.52% (inactive).

Regarding `COc1ccc2nc(-c3ccccn3)ccc2c1`, the activation was 3.28% (inactive).

With `CN(CCc1ccccn1)S(=O)(=O)c1ccc2c3c(cccc13)C(=O)N2`, the activation was 68.2% (active).

On to `Cc1cc(C)c2nc3nc(C)cc(C)c3c(N)c2c1`, for which the activation was 69% (active).

Regarding `COC(=O)c1c(C)c(C)nc(N)c1C#N`, the activation is 71.3% (active).

`COc1ccc2oc(=O)c(C(=O)N3CCCC3)cc2c1`: the activation is 23.8% (active).

As for `Cc1oc2nc(SCC(=O)Nc3ccc(S(N)(=O)=O)cc3)nc(NC(=O)c3ccccc3)c2c1C`, the activation was 5.56% (inactive).

With `Cc1nc2ccc(N)nc2nc1C`, the activation was 49.6% (active).

As for `C[C@@H]1C(c2ccc(F)cc2)=NN(c2ccc(Br)cc2)[C@H]1C(=O)N1CCOC1=O`, the activation was 27.9% (active).

For the molecule `O=C1NC(c2cccc(Cl)c2)Nc2ccccc21` (centres undefined), the activation was 20.5% (active).

`CCC(c1nnnn1Cc1ccco1)N(CCc1ccccc1)Cc1cc2ccc(OC)cc2[nH]c1=O` (centres undefined): the activation is -0.98% (inactive).

Turning to `CN(C)CCN1CCN(c2cc(-c3cccc(Cl)c3)nc3ccnn23)CC1`, the activation is 0.23% (inactive).

Consider `C=CCn1c(N)c(S(=O)(=O)c2cccs2)c2nc3ccccc3nc21`, for which the activation was 8.74% (inactive).

`CC(=O)Oc1ccc2c(C)c(CC(C)O)c(=O)oc2c1` (centres undefined): the activation was 72.5% (active).

`CCCN(CC(=O)NC(=O)NC1CCCCC1)CC(=O)Nc1cc(Cl)ccc1Cl`: the activation was 1.91% (inactive).

Take `O=C(/C=C/c1ccc2c(c1)OCCO2)c1ccc(O)cc1`: the activation was 3.2% (inactive).

`FC(F)(F)Oc1ccc(-c2cn3cccnc3n2)cc1`: the activation is 36.4% (active).

Take `CCN(CC)CCCNC(=O)c1cc2c(=O)[nH]c3ccc(C)cc3c2s1`: the activation is 1.54% (inactive).

As for `CC(=O)Nc1ccc(S(=O)(=O)NCC(=O)OCc2cc(=O)oc3ccc4ccccc4c23)cc1`, the activation was 218% (active).

As to `COc1ccc(-c2cn3cccnc3n2)cc1`, the activation is 68.6% (active).
